From PubChem BioAssay (Tox21)
Unmarked numbers belong to inactive results. Inconclusive results are not listed. A call without a number means that no potency is given here. The source made the active and inactive calls. Calls come from the whole dose curve; as a rule, active = well fitted curve in the direction sought with a large enough effect in the repeat runs; inconclusive = weak or mixed curves; inactive = no such curve, though single readings can be large; an effect the other way counts as inactive or inconclusive.

Assays:
[1] = qHTS RealTime-Glo MT Cell Viability Assay in HEK293 cells - 0 hour (AID 1224880); note: top concentration of the series differs between compounds; nearly all actives have a fitted effect of over 45% in size
Outline: (§1)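 600 HEK293 cells per well, dispensed already mixed with RealTime-Glo MT reagents. Compound dosing came 5 h later. The same wells were read for luminescence at 0, 8, 16, 24, 32 and 40 h of exposure at 37 C.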

[2] = A CellTox Green Cytotoxicity Assay to monitor cytotoxicity in HEK293 cells - 32 hour (AID 1224881); note: nearly all actives have a fitted effect of over 40% in size; note: potency is the fitted concentration of half-maximal effect
Outline: (§2)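 Dead-cell fluorescence measured kinetically: asymmetric cyanine dye, HEK293, 600 cells/well, 5 h settle, 23 nL cpd/DMSO, 37 C, reads 0–40 h every 8 h.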

[3] = A CellTox Green Cytotoxicity Assay to monitor cytotoxicity in HepG2 cells - 0 hour (AID 1224882); note: nearly all actives have a fitted effect of over 35% in size; note: potency is the fitted concentration of half-maximal effect
Outline: (§3)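 First, HepG2 cells (600/well) mixed with reagent were plated; second, after 5 h at 37 C they received compounds via pintool; third, fluorescence was measured at 0 h through 40 h at 8 h intervals.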

[4] = A CellTox Green Cytotoxicity Assay to monitor cytotoxicity in HepG2 cells - 32 hour (AID 1224883); note: nearly all actives have a fitted effect of over 50% in size; note: potency is the fitted concentration of half-maximal effect
Outline: as §3

[5] = qHTS RealTime-Glo MT Cell Viability Assay in HEK293 cells - 24 hour (AID 1224886); note: nearly all actives have a fitted effect of over 50% in size; note: potency is the fitted concentration of half-maximal effect
Outline: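 HEK293 cells were seeded at 600 cells/well together with NanoLuc luciferase and cell-permeant prosubstrate, preincubated 5 h at 37 C/5% CO2, then given compound in DMSO by pintool. Luminescence from viable-cell prosubstrate reduction was read repeatedly over 40 h.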

[6] = qHTS RealTime-Glo MT Cell Viability Assay in HEK293 cells - 8 hour (AID 1224887); note: nearly all actives have a fitted effect of over 50% in size; note: potency is the fitted concentration of half-maximal effect
Outline: as §1

[7] = A CellTox Green Cytotoxicity Assay to monitor cytotoxicity in HEK293 cells - 16 hour (AID 1224888); note: nearly all actives have a fitted effect of over 35% in size; note: potency is the fitted concentration of half-maximal effect
Outline: as §2

[8] = qHTS RealTime-Glo MT Cell Viability Assay in HepG2 cells - 0 hour (AID 1224889); note: nearly all actives have a fitted effect of over 50% in size
Outline: (§4)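 HepG2 cells were seeded at 600 cells/well together with NanoLuc luciferase and a cell-permeant prosubstrate, preincubated 5 h at 37 C/5% CO2, then pin-dosed with compounds in DMSO. Nonlytic luminescence from viable cells was read at each time point.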

[9] = qHTS RealTime-Glo MT Cell Viability Assay in HepG2 cells - 16 hour (AID 1224885); note: nearly all actives have a fitted effect of over 50% in size
Outline: as §4

[10] = A CellTox Green Cytotoxicity Assay to monitor cytotoxicity in HEK293 cells - 8 hour (AID 1224884); note: nearly all actives have a fitted effect of over 35% in size; note: potency is the fitted concentration of half-maximal effect
Outline: as §2

Compound	Potency [1]	Potency [2]	Potency [3]	Potency [4]	Potency [5]	Potency [6]	Potency [7]	Potency [8]	Potency [9]	Potency [10]
COc1cc(S(=O)(=O)Nc2ccccc2)c(OC)cc1N	inactive	inactive	inactive	inactive	inactive	inactive	inactive	inactive	–	–
CCCCCCOC(=O)CCCCC	inactive	inactive	inactive	inactive	inactive	inactive	inactive	inactive	inactive	–
CC1CCC(C(C)CS)CC1S (stereo unspecified)	inactive	49 µM (active)	inactive	inactive	inactive	inactive	49 µM (active)	inactive	inactive	–
CC(=O)OCC(C)C	inactive	inactive	inactive	inactive	inactive	inactive	inactive	inactive	–	inactive
C=Cc1ccc(OC(C)=O)cc1	inactive	inactive	inactive	inactive	–	inactive	inactive	inactive	–	inactive
CSCC[C@H](NC(=O)[C@H](Cc1c[nH]c2ccccc12)NC(=O)CCNC(=O)OC(C)(C)C)C(=O)N[C@@H](CC(=O)O)C(=O)N[C@@H](Cc1ccccc1)C(N)=O	inactive	inactive	inactive	inactive	inactive	inactive	inactive	inactive	inactive	–
O=c1[nH]c2cc(C(F)(F)F)c(N3CCOCC3)cc2n(CP(=O)(O)O)c1=O	inactive	inactive	inactive	inactive	inactive	–	inactive	inactive	inactive	–
CCSC(=O)N(CC)CC	inactive	inactive	inactive	inactive	inactive	inactive	inactive	inactive	inactive	–
CC(C)OC(=O)c1ccccc1C(=O)OC(C)C	inactive	inactive	inactive	inactive	inactive	–	inactive	inactive	–	inactive
CNC1CCCN(c2c(F)cc3c(=O)c(C(=O)O)cn(C4CC4)c3c2OC)C1 (stereo unspecified)	inactive	inactive	inactive	inactive	inactive	inactive	inactive	inactive	–	inactive
COC(CC(C)CCCC(C)(C)O)OC (stereo unspecified)	inactive	inactive	inactive	inactive	inactive	inactive	inactive	inactive	–	inactive
CC(=O)C(=O)CC(C)C	inactive	inactive	inactive	inactive	inactive	inactive	inactive	inactive	inactive	–
COC(=O)C1=C(C)NC(C)=C(C(=O)OC(C)(C)CN(C)CCC(c2ccccc2)c2ccccc2)C1c1cccc([N+](=O)[O-])c1 (stereo unspecified)	inactive	inactive	inactive	inactive	inactive	inactive	inactive	inactive	–	inactive
O=C(c1ccccc1)c1ccc(O)cc1	inactive	inactive	inactive	inactive	inactive	inactive	inactive	–	inactive	–
Cc1ccc(S(=O)(=O)NC(=O)NC2CCCCC2)cc1	inactive	inactive	inactive	inactive	inactive	inactive	inactive	inactive	–	inactive
CC(C)COC(=O)COc1cc(Cl)c(Cl)cc1Cl	inactive	inactive	inactive	inactive	inactive	inactive	inactive	inactive	inactive	–
COC(=O)Nc1nc2ccc(C(=O)C3CC3)cc2[nH]1	inactive	inactive	inactive	0.952 µM (active)	–	inactive	inactive	inactive	–	inactive
COc1ccc(C(=O)NCc2ccc(OCCN(C)C)cc2)cc1OC	inactive	inactive	inactive	inactive	inactive	inactive	inactive	inactive	inactive	–
O=C1CC[C@@H](C(=O)O)N1	inactive	inactive	inactive	inactive	inactive	–	inactive	inactive	–	inactive
CSSc1ccoc1C	inactive	inactive	inactive	inactive	inactive	inactive	inactive	inactive	inactive	–
C=CC(=O)NC(C)C	inactive	inactive	inactive	inactive	inactive	inactive	inactive	inactive	inactive	–
C=CC(=O)O	inactive	inactive	inactive	inactive	inactive	inactive	inactive	inactive	–	–
O=C(Nc1ccc(C(=O)O)c(O)c1)c1ccccc1	inactive	inactive	inactive	inactive	inactive	–	inactive	–	inactive	–
CCN(CC)CCNC(=O)c1cc(Cl)c(N)cc1OC	inactive	inactive	inactive	inactive	inactive	inactive	inactive	inactive	inactive	–
CC1CCc2nccnc21 (stereo unspecified)	inactive	inactive	inactive	inactive	inactive	inactive	inactive	–	inactive	–
O=C(O)c1cc(Cl)cc(Cl)c1O	inactive	inactive	inactive	inactive	inactive	inactive	inactive	inactive	inactive	–

Compound	Potency [1]	Potency [2]	Potency [3]	Potency [4]	Potency [5]	Potency [6]	Potency [7]	Potency [8]	Potency [9]	Potency [10]
O=P(O)(O)Oc1ccccc1	inactive	inactive	inactive	inactive	inactive	inactive	inactive	inactive	–	–
C=C(C)C(=O)OCCC(F)(F)C(F)(F)C(F)(F)C(F)(F)C(F)(F)C(F)(F)F	inactive	inactive	inactive	inactive	inactive	inactive	inactive	inactive	inactive	–
CC[C@@H](CO)NCCN[C@@H](CC)CO	inactive	inactive	inactive	inactive	inactive	–	inactive	inactive	inactive	–
SCCc1cnccn1	inactive	inactive	inactive	inactive	inactive	inactive	inactive	inactive	–	–
Cc1cccc2sc(N)nc12	inactive	inactive	inactive	inactive	inactive	inactive	inactive	inactive	inactive	–
Nc1ccc(N=Nc2ccc(N)cc2)cc1	inactive	inactive	inactive	inactive	inactive	inactive	inactive	inactive	–	inactive
O=S(=O)(O)CO	inactive	inactive	inactive	inactive	inactive	inactive	inactive	inactive	–	inactive
Nc1nc(-c2ccc([N+](=O)[O-])cc2)cs1	inactive	inactive	inactive	inactive	inactive	inactive	inactive	inactive	inactive	–
CCN(CC)c1ccc(C(=C2C=CC(=[N+](CC)CC)C=C2)c2ccc(S(=O)(=O)O)cc2S(=O)(=O)[O-])cc1	inactive	–	inactive	inactive	inactive	inactive	inactive	inactive	inactive	inactive
CC(C)C(=O)OCCOc1ccccc1	inactive	–	inactive	inactive	inactive	inactive	inactive	inactive	inactive	inactive
O=C(Oc1ccccc1)c1ccc2ccccc2c1O	inactive	inactive	inactive	–	–	–	inactive	inactive	inactive	inactive
CC(C)Cc1ccc(CC(=O)O)cc1	inactive	–	19 µM (active)	19 µM (active)	inactive	inactive	9.52 µM (active)	inactive	inactive	9.52 µM (active)
CC(C)(C(=O)c1cccnc1)c1cccnc1	inactive	–	inactive	inactive	inactive	inactive	inactive	inactive	inactive	inactive
CC(C)(O)CCc1ccccc1	inactive	–	inactive	inactive	inactive	inactive	inactive	–	inactive	inactive
CC1=C2[C@@H]([C@H](C)CC[C@H]2/C=C(\C)C(=O)O)[C@H](O)C1	inactive	–	inactive	inactive	inactive	inactive	inactive	inactive	inactive	inactive
CCN(CC)C(=O)/C(C#N)=C/c1cc(O)c(O)c([N+](=O)[O-])c1	inactive	–	inactive	inactive	inactive	inactive	inactive	inactive	inactive	inactive
CCCCCCC(CO)CCCC (stereo unspecified)	inactive	inactive	inactive	–	inactive	inactive	inactive	inactive	–	–
COc1ccc(-n2nc(C(F)F)cc2-c2ccc(S(C)=O)cc2)cc1 (stereo unspecified)	inactive	inactive	inactive	–	inactive	–	inactive	–	inactive	–
CCOc1ncc(F)c(=O)[nH]1	inactive	–	inactive	inactive	inactive	inactive	inactive	inactive	inactive	inactive
Cc1cn([C@H]2C[C@H](F)[C@@H](CO)O2)c(=O)[nH]c1=O	inactive	–	inactive	inactive	inactive	inactive	inactive	inactive	inactive	inactive
CC(=O)C(C)=O	inactive	inactive	inactive	–	inactive	–	inactive	inactive	inactive	–
Oc1ccc2c(c1)Cc1ccccc1-2	inactive	inactive	inactive	–	19.5 µM (active)	21.9 µM (active)	inactive	inactive	inactive	–
Cc1ccc(Cl)cc1N	inactive	–	inactive	inactive	inactive	inactive	inactive	–	inactive	inactive
COC1CCC=CO1 (stereo unspecified)	inactive	inactive	inactive	inactive	inactive	–	inactive	inactive	–	–
CC(C)N(C)C	inactive	–	inactive	inactive	inactive	inactive	inactive	inactive	inactive	inactive
